Bioassay records from PubChem BioAssay.
This is a sample that favours compounds with a hit; in the whole collection about 10% have one here.
HPGD inh – HPGD (human) dehydrogenase inhibition; P15428; purified HPGD, NADH fluorescence kinetic, PGE2 substrate; Potency, µM, for inactives: at the top dose activity change, negative = inhibition, hits mostly inhibitors; hit rate 4.3% among 150,000; AID 894; further: potency means the concentration at half of the fitted maximal effect
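20 nM HPGD preincubated 15 min at room temperature with compound in 50 mM Tris-HCl pH 8, 0.01% Tween 20. Started with 1 mM NAD+ and 30 uM prostaglandin E2; NADH fluorescence (360/450 nm) read 5 times over 30-s intervals, last minus first.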
KinaseGlo FLuc – Kinase-Glo luciferase inhibition (counter-screen); hit rate 0.28% among 200,000; Kinase-Glo luciferase, ATP luminescence, 8 min; Q27757; AID 1379; Potency, µM (titrated, usually from 38.3 µM), inactives show top-dose activity change, negative = inhibition, actives largely listed as inhibitors; active means well fitted inhibition curve with a large enough effect; inconclusive means small, poorly fitted or top-dose-only effect; further: potency means the concentration at half of the fitted maximal effect; nearly all actives have a fitted effect of over 60% in size
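Compound is pinned into ATP-containing buffer (10 uM ATP, imidazole pH 7.2, 7 mM MgCl2). Kinase-Glo luciferase reagent is then added. Light output is recorded following an 8-min room-temperature incubation.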
Lamin A splicing – modulators of lamin A splicing; HeLa LMNA splicing GFP/RFP minigene ratio, 48 h; Potency, µM (top dose mostly 46.1 µM), for inactives: at the top dose ratio change, negative = inhibition, most hits filed as inhibitors; hit rate 0.01% among 200,000; active means well fitted inhibition curve with a large enough effect in the signal ratio, with a control signal flat, not every such curve was filed as active; inconclusive means small, poorly fitted or top-dose-only effect, or effect the other way, or a change in a side signal; the % refers to the signal ratio; further: potency means the concentration at half of the fitted maximal effect
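Read-out is the ratio of GFP to DsRed2 object intensity, acquired by 488 nm laser-scanning cytometry on HeLa lamin A-EGFP minigene reporter cells. Compound incubation 48 hrs at 37 °C in Opti-MEM with 2% FBS; DMSO 0.5% final.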
ALDH1A1 block – ALDH1A1 (human) enzyme inhibition. P00352. Purified ALDH1A1, NADH fluorescence, propionaldehyde substrate. Potency, µM (doses to about 75.3 µM), inactives show top-dose activity, negative = inhibition, actives largely listed as inhibitors. hit rate 7.3% among 220,000. AID 1030;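 further: potency means the concentration at half of the fitted maximal effect; plate controls were no enzyme wells and a reference inhibitor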
Target sequence (P00352 whole entry, looked up): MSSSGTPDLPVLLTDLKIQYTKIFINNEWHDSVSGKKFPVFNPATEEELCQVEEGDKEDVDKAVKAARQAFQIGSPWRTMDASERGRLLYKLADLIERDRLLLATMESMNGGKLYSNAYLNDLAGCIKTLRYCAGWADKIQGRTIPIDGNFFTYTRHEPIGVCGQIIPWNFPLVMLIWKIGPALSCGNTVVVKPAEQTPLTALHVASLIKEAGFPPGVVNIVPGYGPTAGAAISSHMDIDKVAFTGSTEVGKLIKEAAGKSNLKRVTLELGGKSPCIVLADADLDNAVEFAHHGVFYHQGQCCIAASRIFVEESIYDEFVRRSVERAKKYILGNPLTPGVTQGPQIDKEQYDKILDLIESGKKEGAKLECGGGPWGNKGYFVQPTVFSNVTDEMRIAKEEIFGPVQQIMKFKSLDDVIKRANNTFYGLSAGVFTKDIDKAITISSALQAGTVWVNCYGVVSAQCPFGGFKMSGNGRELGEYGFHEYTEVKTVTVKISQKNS
PNC inhibitor – inhibitors of perinucleolar compartment assembly; PC3M PTB-GFP, PNC prevalence imaging, 16 h; hits give low values; activity change (PNC), negative = inhibition, % at 10 µM; hit rate 3.1% among 140,000;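 active means readout at or below -70, meaning at least 70% loss of cells showing the perinucleolar compartment, a nuclear body marking cancer cells; inconclusive means readout between -30 and a set limit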;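 further: plate controls were DMSO wells for no effect and camptothecin positive control wells for full effect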
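Read-out is percentage of cells bearing a perinucleolar compartment, from automated 20x imaging of fixed, Hoechst-stained PC3M PTB-GFP cells. Cells were seeded 4 h, then exposed 16 h to compound (23 nl of library stock) in duplicate plates.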
An asterisk follows results filed as active; ? = inconclusive; / = not tested or not shown; ! = not confirmed by another sample; [ ] = dose if it differs, or a comment. Unless noted, the call rests on the fitted dose curve; in most records, active means well fitted inhibition curve with a large enough effect (not every such curve was filed as active); inconclusive means small, poorly fitted or top-dose-only effect, or another doubt; inactive means no such curve, though single readings can be large or run the other way. Unless noted, on the % scale 0 is the no-effect control and ±100 the full control effect.

SMILES	HPGD inh	KinaseGlo FLuc	Lamin A splicing	ALDH1A1 block	PNC inhibitor
N/C(=N\N=C/c1ccc(-c2ccc(O)c(C(=O)O)c2)o1)N[N+](=O)[O-]	7.1µM*	-16%	11%	?	-24
CNC(=O)Oc1cccc(-c2cn3cc(OC(=O)NC)ccc3n2)c1	?	-23%	-7%	?	-7
CN(C)[C@@H]1C(=O)C(C(N)=O)=C(O)[C@]2(O)C(=O)C3=C(O)c4c(O)cccc4[C@@](C)(O)[C@H]3[C@H](O)[C@@H]12	?	-3%[17.1 µM]	?	?	/
CN1CCN(Cc2nnc3n2-c2ccc(Cl)cc2C(c2ccccc2)=NC3)CC1	-20%	-2%	5%	-8%	-23
O=C(O)CCn1cc(C=C2C(=O)NC(=S)NC2=O)c(-c2cccc(Cl)c2)n1	/	-7%	/	3.5µM*	/
[O-]/[N+](=C/c1cccnc1)c1ccc(Br)cc1	-18%	0%	-6%	1.8µM*	-9
Cc1cc(Cl)ccc1OCCCC(=O)NCc1cccs1	32µM*	-1%	-19%	3%	24
Cc1cc2c(C(C)C)c(O)c(O)c(C=O)c2c(O)c1-c1c(C)cc2c(C(C)C)c(O)c(O)c(C=O)c2c1O	8.9µM*!	0%	?	-8%	?
Cc1cc(OCCCC(=O)NCc2cccs2)ccc1Cl	-17%	0%	?	11%	?
COc1cc(C=C(C#N)C#N)cc(O)c1O	32µM*	-6%	?	32µM*	/
c1ccc2cc3c(cc2c1)-c1cccc2cccc-3c12	46%	/	/	?	/
CCOC(=O)c1c(/N=C/C2C(=O)NC(=S)NC2=O)sc(C)c1C	/	-1%	/	20µM*	/
Cc1ccc(N2C(=O)NC(=O)C3(Cc4ccccc4N4CCN(c5ccccc5)CC43)C2=O)cc1 (stereo not drawn)	/	/	0%	22µM*	-7
O=c1[nH]c(=S)[nH]c(O)c1N=Nc1ccc(-c2ccccc2)cc1[N+](=O)[O-]	/	-3%	?	?	/
C#CCN1C(C)=C(C(=O)CCO)[C@@H](c2cccc(-n3oo3)c2)C(C(=O)OC)=C1C	-30%	2%	/	0%	/
C[C@@H]1[C@@H](C)N1C[C@H](O)Cn1ccnc1[N+](=O)[O-] (stereo partly drawn)	-13%	2%[7.66 µM]	/	11%[13.5 µM]	/
CCCBr	-3%	/	/	5%	/
C/C(=N/OC(=O)N(C)C)c1ncc(C(F)(F)F)cc1N1CCOCC1	?	0%	2%	?	-84*
CCN1C(=O)C(=C2C=C(C)OC(C)=C2)C(=O)N(CC)C1=S	/	3%	/	6%	/
O=c1[nH]c(=O)n(Cc2ccco2)c(O)c1C=NCc1ccco1	28µM*	-1%	?	10µM*	27
CC(=O)OC1C[C@]2(C)C(C(C)=O)CCC2C2CCC3=CC(=O)CC[C@@]3(C)C12 (stereo partly drawn)	0%	-4%	/	?	/
N#Cc1c(/N=C/C2C(=O)NC(=S)NC2=O)sc2c1CCCC2	/	-1%	/	22µM*	/
CC1=CC(=O)OC2CC3OC4C[C@@H](C)C5OC6CC7O[C@]8(C)C/C=C\C9OC%10CC%11OC(CC(C)CO)CC(O)[C@]%11(C)OC%10CC9OC8C[C@]7(C)O[C@]6(C)CCC5OC4C[C@]3(C)OC12 (stereo partly drawn)	/	/	/	2.8µM*	/
CCOC(=O)c1ccc(NC(c2ccc(N(C)C)cc2)P(=O)(OC(C)C)OC(C)C)cc1 (stereo not drawn)	/	-6%	-22%[46 µM]	?	/
CN(C)c1ccc(C=C(C#N)C#N)cc1	-5%	-1%	-14%	28µM*	?
SMILES	HPGD inh	KinaseGlo FLuc	Lamin A splicing	ALDH1A1 block	PNC inhibitor
O=C(CN1CCCCC1)c1cccc(Br)c1	-2%	1%	-8%	1.4µM*	-12
COC(=O)C1=CO[C@@H](C)[C@@H]2CN3CC[C@]4(C(=O)Nc5c4ccc(OC)c5OC)[C@H]3C[C@H]12	-10%	-2%	/	-3%	/
COc1cccc(-c2nc(CS(=O)CC(=O)N3CCC4(CC3)OCCO4)c(C)o2)c1 (stereo not drawn)	-13%	0%	-3%	35µM*	21
C=CCN1C(=O)C2(C(C(=O)OCC)=C(N)Oc3ccccc32)C2=C1CCCC2=O (stereo not drawn)	-6%	1%	-12%	4µM*	?
CCCCn1c(O)c(C(CC)=NCCN2CCCCC2)c(=O)[nH]c1=O	-10%	13%	9%	?	-89*
C=CCN1C[C@H](C)N([C@H](c2ccc(C(=O)N(CC)CC)cc2)c2cccc(O)c2)C[C@H]1C	11µM*	1%	/	4%	/
Cc1ccc(S(=O)ON2CCC(C(=O)O)(c3ccccc3)CC2)cc1 (stereo not drawn)	-9%	0%[7.66 µM]	/	15%[13.5 µM]	/
